Source: PubChem BioAssay (NCI)
This is part of a sample that, as a whole, favours compounds with a hit. Of some 79,000 tested, about 15% had one in any assay. No stated cut-off is given here; in the data, active means growth inhibition above about 70%; inactive means the rest.

Assays:
[1] = NCI Yeast Anticancer Drug Screen. Data for the rad50 strain (AID 155);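 further: 0% = growth of vehicle-only cultures of the same strain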; conditions: S. cerevisiae rad50 strain growth inhibition; at 50.0 µM; active compounds read high
Summary of the method: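 Genetically altered yeast (DNA repair pathway); compound treatment; growth inhibition vs vehicle ctrl.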

[2] = NCI Yeast Anticancer Drug Screen. Data for the mec2-1 strain (AID 157); conditions: S. cerevisiae mec2-1 strain, at 50.0 µM, active compounds read high
Summary of the method: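 Compounds were applied to mec2-1 yeast cells. Their growth was then compared with that of vehicle-treated cultures to give growth inhibition.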

[3] = NCI Yeast Anticancer Drug Screen. Data for the sgs1 mgt1 strain (AID 161);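 further: 0% = growth of cultures given vehicle only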; conditions: S. cerevisiae sgs1 mgt1 strain, at 50.0 µM, active compounds read high
Summary of the method: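 Growth of a repair-deficient yeast mutant was monitored after compound treatment and expressed as inhibition relative to vehicle-treated cultures.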

[4] = NCI Yeast Anticancer Drug Screen. Data for the cln2 rad14 strain (AID 165);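 further: 0% = growth equal to vehicle treated cultures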; conditions: S. cerevisiae cln2 rad14 strain, at 50.0 µM, active compounds read high
Summary of the method: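 Strain: cln2 rad14 yeast, altered in cell cycle control and DNA damage repair. Read-out: growth inhibition vs vehicle.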

[5] = NCI Yeast Anticancer Drug Screen. Data for the bub3 strain (AID 167); conditions: S. cerevisiae bub3 mutant strain, at 50.0 µM, active compounds read high
Summary of the method: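 Yeast carrying a defined mutation is treated with each compound, and growth is compared with that of vehicle-exposed cells to give inhibition.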

[6] = NCI Yeast Anticancer Drug Screen. Data for the mlh1 rad18 strain (AID 175); conditions: S. cerevisiae mlh1 rad18 strain growth inhibition; at 50.0 µM; active compounds read high
Summary of the method: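 A repair-deficient yeast strain is exposed to test compound, and growth is scored relative to vehicle-treated controls.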

Measured: growth inhibition

O=S(=O)(N=N/C=C1\C=CC=CN1O)c1cccs1
inactive: [1] -12.1% | [2] 6.3% | [3] -8.25% | [4] -1.15% | [5] -26.4% | [6] -21.1%

CCOC(=O)N1CCc2cc(OC)c(OC)c3c2c1cc1cc(OC)c(OC)cc13
inactive: [1] -9.2% | [2] 18.9% | [3] -4.55% | [4] -35.5% | [5] 16.1% | [6] 16.4%

COC(=O)C(Cl)(Cl)c1nc(NC(C)=O)[nH]c(=O)c1Cl
inactive: [1] 0.45% | [2] 13.3% | [3] 3.65% | [4] -20% | [5] -16.4% | [6] 0.45%

CC1CCc2c(ccc3ccccc23)C1 (stereo not given)
inactive: [1] -0.25% | [2] -16.4% | [3] -3.55% | [4] -4.55% | [5] -16.8% | [6] -2.05%

C/C(=C/C(C)C)C(C)(C#N)C(N)=O (stereo not given)
inactive: [1] 8.75% | [2] 5.8% | [3] 1.2% | [4] 8.25% | [5] 8.75% | [6] 4.35%

CC(CCOS(C)(=O)=O)OS(C)(=O)=O (stereo not given)
inactive: [1] 8.25% | [2] -5.2% | [3] 1.25% | [4] -3.25% | [5] 8.95% | [6] -7.6%

COC(=O)c1ccccc1O
inactive: [1] -3.4% | [2] 2.25% | [3] -7.9% | [4] -39.4% | [5] 1.25% | [6] -19.5%

COc1ccc(C(=O)N/N=C/c2ccccc2)cc1
inactive: [1] 8.3% | [2] -10.8% | [3] -7.7% | [4] 6.85% | [5] 2.6% | [6] -18.1%

Cc1cccc(NC(=O)c2c(Cl)c(Cl)c(Cl)c(Cl)c2C(=O)O)c1C
inactive: [1] 9.8% | [2] 2% | [3] 2.6% | [4] -35.5% | [5] 5.8% | [6] 8.95%

O=C(NO)Nc1ccc(Cl)cc1
inactive: [1] 12.2% | [2] 8.7% | [3] 2.95% | [4] -2.15% | [5] -9.2% | [6] 1.65%

COc1ccc2c3c(c(C(=O)O)oc13)CCC2
inactive: [1] 3.85% | [2] -3.05% | [3] -3.8% | [4] -5.8% | [5] -15.3% | [6] 16.8%

N#CCCCCN1CCCC1
inactive: [1] 32.2% | [2] -8.7% | [3] 3.4% | [4] 12.7% | [5] 10.1% | [6] 9.05%

CCCc1nc2c([nH]1)c(=O)n(C)c(=O)n2C
inactive: [1] 22.6% | [2] -14.3% | [3] 3.5% | [4] 9.85% | [5] -21.1% | [6] 22.6%

CCOC1CCCC(OCC)O1 (stereo not given)
inactive: [1] -44.4% | [2] -48.5% | [3] -19.9% | [4] 12% | [5] -37.6% | [6] -27.9%

Nc1cccn2cnnc12
inactive: [1] 0.1% | [2] 15.9% | [3] -4.6% | [4] 17.4% | [5] 23.1% | [6] 19.4%

C=CCC1=C(C)C(O)CC1=O (stereo not given)
inactive: [1] -21.9% | [2] -13.7% | [3] -0.75% | [4] -15.7% | [5] 0.7% | [6] -41.6%

Cc1cccc([N+](=O)[O-])c1C
inactive: [1] 13.7% | [2] -10.4% | [3] 7.3% | [4] 23.4% | [5] 10.8% | [6] -15.6%

COc1ccc(C=O)c(NC(=O)C(C)(C)C)c1
inactive: [1] 37.4% | [2] 23.9% | [3] 9.8% | [4] 1.7% | [5] 23.2% | [6] -13.7%

Cc1cccc(C)c1NC(=O)C(=O)Cc1nc2ccccc2s1
inactive: [1] -12.1% | [2] -0.45% | [3] -9.25% | [4] -4.45% | [5] -30.5% | [6] -6.8%

O=C1c2cc([N+](=O)[O-])ccc2-c2c(F)cccc21
inactive: [1] 5.5% | [2] 8.25% | [3] -1% | [4] -32% | [5] 10.2% | [6] 4.1%
